From ChEMBL document CHEMBL3988442, “University of Dundee, Small-Polar-MMV Screening Library” (2021)
Hit rate of the full screen: of about 69,000 compounds, about 950 (1.4%) showed an effect of 50% or more. The sample holds strong results, similar compounds and a random draw of the others, so the mix is not that of the screen.

Test system: Mycobacterium tuberculosis
Test: Cornell M. t heat shock assay; further: in the data most compounds retested in dose-response had high values
Type: functional, organism-based
Parameters: dose or concentration left out as unconfirmed

Row | SMILES | Percent Effect
1 | O=C(Nc1cccnc1)[C@H]1C[C@@H]2CN(C(=O)NC3CCCC3)C[C@H]1O2 | -0.1164%
2 | CC(C)C[C@H](N)c1nnc(SCC(=O)Nc2ccc(Br)cc2)o1.Cl | 9.958%
3 | CNC(=O)C1(C)CN(Cc2cn(C)c3ccc(F)cc23)CCO1 (stereo not given) | 39.76%
4 | Cl.N#Cc1cccnc1OC1CCNCC1 | -9.035%
5 | Cc1cnn(CC2CN(Cc3nc(-c4ccsc4)no3)CCO2)c1 (stereo not given) | 77.9%
6 | O=C(O)C(F)(F)F.c1cc(CN2CCO[C@H]3[C@H](OCC4CCOCC4)CC[C@@H]32)co1 | 4.016%
7 | Cn1cc(N2C(=O)CC[C@@H]3[C@H]2CCN3CCc2ccccc2)cn1.O=C(O)C(F)(F)F.O=C(O)C(F)(F)F | -25.96%
8 | COCCC(=O)N1CCC(c2cc(O)n(C)n2)C1 (stereo not given) | 9.695%
9 | O=C(O)C(F)(F)F.O=C(O)C(F)(F)F.O=C(O)C(F)(F)F.c1cncc(CN2CCC3(COCCN(C4CCOCC4)C3)C2)c1 (stereo not given) | -18.23%
10 | COc1ccc(CNC(Cc2ccsc2)c2ccc(C)cn2)cc1OC.Cl (stereo not given) | 97.07%
11 | COc1ccc(-c2cc3cccn(CC(=O)N4CCOCC4)c-3n2)cc1 | -34.2%
12 | CCCc1nn(Cc2ccc(Br)s2)c(=O)o1 | 31%
13 | O=c1[nH]c2ccccc2cc1CN(Cc1ccccn1)CC1CCCO1 (stereo not given) | 51.43%
14 | Cn1c(CCN2CCN(c3ccc(O)cc3)CC2)nc2ccccc21 | -8.24%
15 | CC1N(C)C(=O)COC12CCN(Cc1nccs1)CC2.O=C(O)C(F)(F)F (stereo not given) | 2.077%
16 | Cc1nn(C)cc1CN1CCCC1c1cccc(Nc2nccs2)n1 (stereo not given) | 99.7%
17 | CNC(=O)[C@H]1C[C@@H]2CN(Cc3cccnc3OC)C[C@@H]2N1C(C)=O.O=C(O)C(F)(F)F.O=C(O)C(F)(F)F | -6.106%
18 | c1ccc(Cn2ccnc2CNC2CCCOc3ccccc32)cc1 (stereo not given) | 104.4%
19 | Cl.NC1CCc2nc(-c3ccncc3)nc(Nc3cccc(F)c3)c2C1 (stereo not given) | 82.22%
20 | O=C(C1CC1)N1CCN(Cc2ccncc2)c2ncccc2C1.O=C(O)C(F)(F)F.O=C(O)C(F)(F)F | -4.601%
21 | COc1cc(CNCC(O)c2cccc(F)c2)cc2c1OCO2.Cl (stereo not given) | -9.248%
22 | CCCN(Cc1ccccn1)Cc1ccccc1OC | 31.04%
23 | Cn1c(CNCC2CCCN2c2cccnn2)nc2ccccc21 (stereo not given) | 3.675%

Row | SMILES | Percent Effect
24 | CN(C)CC1CN(Cc2cccc(C#N)c2)Cc2nccn2C1.O=C(O)C(F)(F)F.O=C(O)C(F)(F)F (stereo not given) | -5.749%
25 | CN1CCN(c2ccc3ccc(C(=O)N4CCCCO4)cn23)CC1.O=C(O)C(F)(F)F | 28.6%
26 | O=C(O)C(F)(F)F.O=C(O)C(F)(F)F.c1csc(CN2C[C@@H]3COC[C@]3(COCc3ccncc3)C2)c1 | -17.61%
27 | O=C(NC[C@]12COC[C@H]1CN(Cc1ccncc1)C2)c1ccco1.O=C(O)C(F)(F)F.O=C(O)C(F)(F)F | -3.617%
28 | COCCNC(=O)CCc1c(C)nn(-c2nc(C)c(C)c(=O)[nH]2)c1C | 37.18%
29 | CC(C)N(C(=O)Cn1c(-c2ccco2)cc2cccnc21)C(C)C.Cl | 22.85%
30 | Cc1noc(C)c1CN1CCn2cc(CNc3ccccn3)nc2C1.O=C(O)C(F)(F)F.O=C(O)C(F)(F)F | 4.3%
31 | Cc1noc([C@]23COC[C@H]2CN(C(=O)CN(C)C)C3)n1.O=C(O)C(F)(F)F | 15.78%
32 | Cn1cc(N2CC3(CCN(CC4CCC4)CC3)OCC2=O)cn1.O=C(O)C(F)(F)F | 10.75%
33 | CCCNC(=O)NC(=O)CNC(C)(C)c1ccc2c(c1)OCO2 | -10.73%
34 | CN(C)CCN1CCC2(CC1)CN(Cc1cccnc1)C(=O)CO2.O=C(O)C(F)(F)F.O=C(O)C(F)(F)F.O=C(O)C(F)(F)F | 8.81%
35 | COc1c(C)cnc(CN2CCCC2c2noc(C3CC3)n2)c1C (stereo not given) | -0.8434%
36 | N#Cc1ccc(N2CCC3(CCC(=O)N3Cc3cccnc3)CC2)nc1.O=C(O)C(F)(F)F.O=C(O)C(F)(F)F | 16.15%
37 | CN(C)C(=O)N1CCC2(CCCN(CCOc3ccccc3)C2)C1.O=C(O)C(F)(F)F (stereo not given) | -6.162%
38 | O=C(NCc1ccccn1)[C@@]12CCO[C@@H]1CCN(C1CCCC1)C2.O=C(O)C(F)(F)F.O=C(O)C(F)(F)F | 40.27%
39 | Cc1ccc(CN2CCC3(CC2)COCCN3S(C)(=O)=O)o1.O=C(O)C(F)(F)F | 38.18%
40 | CCc1ncnc2c1CCN(Cc1ccc3c(c1)OCO3)CC2.O=C(O)C(F)(F)F | -11.62%
41 | CCN1CCC(N2CCC(C(=O)N(C)C)CC2)CC1.O=C(O)C(F)(F)F.O=C(O)C(F)(F)F | 2.155%
42 | CSc1ccc(-c2cc(CN)nc3ccnn23)cc1.Cl | 4.059%
43 | CCn1c(CN(C)Cc2csc(C)n2)nc2cc(F)ccc21 | 69.38%
44 | Cc1cccc2c1OCCCC2NCc1nccn1Cc1ccccc1 (stereo not given) | 104.4%
45 | CCCc1cc(NCCn2cccn2)n2nccc2n1 | 70.39%
46 | COCC(O)CN1CC(C)(C)CN(C(=O)CCc2ccccc2)CC1=O (stereo not given) | 27.88%

Row | SMILES | Percent Effect
47 | O=S(=O)(N1CCOCC1)N1CCCC(c2ccccn2)C1 (stereo not given) | -20.74%
48 | CC(C)NC(=O)N1CC(=O)c2sc(NC3CCCCC3)nc2C1 | 1.144%
49 | Cc1cnn(CC2CCCN2Cc2ncc(-c3ccccc3)o2)c1 (stereo not given) | 61.17%
50 | COCC(=O)NC[C@H]1CC[C@H](c2nnc(-c3ccncc3)o2)CC1 | -43.76%
51 | Cc1cccc(CN2CCO[C@H]3[C@@H](OCc4ccncc4)CC[C@@H]32)n1.O=C(O)C(F)(F)F.O=C(O)C(F)(F)F.O=C(O)C(F)(F)F | -9.598%
52 | CC(C)c1cc(CN2CCC(CC(=O)O)CC2)no1 | 6.455%
53 | O=C(O)C(F)(F)F.O=C(O)C(F)(F)F.c1ccc(N2CCC3(COCCN(Cc4cccs4)C3)C2)nc1 (stereo not given) | 0.5206%
54 | CC(NCCCN1CCCC1=O)c1ccc(F)cc1N(C)C (stereo not given) | 87.91%
55 | CC(C)N(C)Cc1cn2c(n1)CN(C(=O)Cc1ccccc1)CC2.O=C(O)C(F)(F)F | -8.481%
56 | C1CN(CC2CC2)C(COCC2CC2)c2nnn(CC3CC3)c21.O=C(O)C(F)(F)F (stereo not given) | -14.94%
57 | CCN(CC)C(=O)CN(C)C(=O)c1ccc(-c2ccsc2)nc1C | -2.005%
58 | COc1cccc(OC)c1CN1CC(=O)N(c2ccc(C)cc2)CC1C (stereo not given) | 53.82%
59 | CCn1c(CN(C)Cc2cnc(C)s2)nc2c(F)cccc21 | -32.12%
60 | CCN1Cc2nccn2CC(COCc2csc(C)n2)C1.O=C(O)C(F)(F)F.O=C(O)C(F)(F)F (stereo not given) | 34.39%
61 | Cc1cccc2nc(CN3CCCC3Cn3cncn3)cn12 (stereo not given) | -15.33%
62 | CN(C)CCN1C(=O)C2(CCN(CC3CC3)CC2)c2ccccc21.O=C(O)C(F)(F)F.O=C(O)C(F)(F)F | 2.693%
63 | Fc1cccc(N2C[C@H]3CCN(c4cccnc4)C[C@H]3C2)c1.O=C(O)C(F)(F)F | 98.87%
64 | Fc1ccc(CN2CCC(F)(F)C3(CCN(c4cnccn4)C3)C2)cc1.O=C(O)C(F)(F)F.O=C(O)C(F)(F)F (stereo not given) | 3.728%
65 | Cc1csc(NC(=O)c2cnc(C3CCCN3)cn2)n1.Cl (stereo not given) | 82.89%
66 | Cc1cnn(CCNCc2nc(-c3ccsc3)oc2C)c1 | -4.227%
67 | O=C(Nc1cccc(F)c1)NC1CCN(Cc2ccncc2)CC1 | -8.889%
68 | COC(=O)c1ccc(CN[C@@H]2COC[C@H]2Cc2cc(C)no2)cc1.O=C(O)CC(O)(CC(=O)O)C(=O)O | -21.34%
69 | CCC(=O)N1CCc2[nH]cnc2C12CCN(C(=O)c1snnc1C)CC2 | -5.563%

Row | SMILES | Percent Effect
70 | Cc1cnn(CC2CCCN2CC(=O)Nc2cc(C(C)C)no2)c1 (stereo not given) | 98.13%
71 | O=C(Cc1cccc(Cl)c1)N[C@@H]1CCNC[C@H]1O | -8.967%
72 | CCn1ncc2c1CN(CCc1cccc(Cl)c1)CC2COC.O=C(O)C(F)(F)F.O=C(O)C(F)(F)F (stereo not given) | -10.95%
73 | COCCOc1ccc(NC(=O)C2CC(=O)N(C)C2)cn1 (stereo not given) | 4.167%
74 | Cc1n[nH]cc1CNC(C(=O)N1CCCCC1)c1ccccc1 (stereo not given) | -8.652%
75 | CN(C)Cc1cc(C2CCN(C(=O)C3CCCNC3)CC2)nn1C.Cl (stereo not given) | -6.1%
76 | CS(=O)(=O)NC[C@]12COC[C@H]1CN(CC1CCCC1)C2.O=C(O)C(F)(F)F | -15.72%
77 | CN(C)Cc1ccccc1NC(=O)c1ccc(C#N)cc1 | -24.53%
78 | O=C(CCC1CCCO1)NCCCC(=O)Nc1ccc(Cl)cc1 (stereo not given) | 104.2%
79 | Nc1nc(CN2CCCCC2Cn2cncn2)nc2ccccc12 (stereo not given) | -45.18%
80 | CC(=O)NCCNc1nc(-c2ccccn2)nc2c1c(C)nn2C | -12.81%
81 | CC(C)CCn1c(=O)nc2n1C(=O)N(c1ccc(F)cc1)C2 | 4.203%
82 | Cc1[nH]c2ccccc2c1-c1ccnc(N[C@@H](C)CO)n1 | -31.62%
83 | CCn1cc(NC(=O)CN2C(=O)CC(C)(C)c3ccccc32)cn1 | 52.7%
84 | O=C(NCCNc1ncccn1)C1CCN(C(=O)NC2CC2)CC1 | 12.93%
85 | Cc1cc(NCCNc2ccc(C#N)cn2)nc(C)n1 | -18.17%
86 | Oc1cc(C2CCCCN2Cc2cccs2)nc(-c2ccccn2)n1 (stereo not given) | 103.7%
87 | Cc1ccn(-c2ccccc2NCc2cscn2)n1 | -34.26%
88 | CNC(=O)NC(=O)CCN1CCN(c2nccs2)CC1 | 23.87%
89 | CCOC1CC2(CCN(C(=O)COC)CC2)c2cc(C)ccc21 (stereo not given) | -4.26%
90 | CCN(C(=O)C(C)S(=O)(=O)Cc1nc(C)no1)c1ccccc1 (stereo not given) | -1.269%
